# From PubChem BioAssay (NCI)
# This is part of a sample that, as a whole, favours compounds with a hit. Of some 83,000 tested, about 20% had one in any assay.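 Cell lines were cultured in 96-well plates, exposed to a single compound concentration, and assessed for percent growth 48 hours later.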 Unmarked numbers belong to inactive results. Calls of active or inactive are those of the source. How the source made its calls: active means growth percent below 10; inactive means the rest.
# Test system: HL-60(TB) leukemia
# Assay: NCI-60 one-dose screen, 48 h (100 = growth as untreated, 0 = no growth, -100 = all killed)
# Conditions: 10 µM unless noted
row,SMILES,growth
1,Cc1ccc(S(=O)(=O)N/N=C/c2cn(-c3ccc(F)cc3)nc2-c2ccc(S(C)(=O)=O)cc2)cc1,97.5%
2,CCCCCCNC(=O)Oc1ccc(/C(=C(/C)c2ccccc2)c2ccc(OCCN(C)C)cc2)cc1,23.2%
3,CCNC(=O)Oc1ccc(/C(=C(/C)c2ccccc2)c2ccc(OCCN3CCCCCC3)cc2)cc1,-19.2% (active)
4,Nn1c(=O)n(-c2cccc(C(F)(F)F)c2)c(=O)c2cc(-c3ccc(F)cc3F)ccc21,-45.9% (active)
5,Cc1ccc(C(=O)Nc2ccc(CNCCN3CCNCC3)c(C(F)(F)F)c2)cc1C#Cc1cnc2cccnn12,-54.7% (active)
6,Cn1ccnc1C(=O)/C=C/c1ccc(CNC(=O)c2ccc(S(F)(F)(F)(F)F)cc2)cc1,-4.98% (active)
7,C[C@@H](Nc1c(C#N)cnc2ccc(-c3cnc(Cl)c(NS(C)(=O)=O)c3)cc12)c1ccccc1,-28.4% (active)
8,Cc1cc(S(=O)(=O)N(C)C)cc(NCC(=O)NC(=O)NCC(C)C)c1C,128%
9,C/C(=N/N)c1nnn(-c2ccc(Br)cc2)c1C,102%
10,CCc1cc2c(cc1Cl)nc1c(=O)[nH]c(=O)nc-1n2CCOCC(C)C,51.2%
11,Cc1ccc(-c2cc3nc(C(Cl)Cl)nc(-c4ccc(S(=O)(=O)N(C)C)cc4)n3n2)cc1,74.9%
12,Cn1ncc2c(C(=O)c3ccc(F)cc3)nc(C(C)(C)C)nc21,91.2%
13,CCOC(=O)C1=C(C)Nc2nc3ccccc3n2C1c1ccccc1 (stereo not given),85.6%
14,CNC(=O)c1cc(Oc2ccc3nc(NC(=O)c4ccc(CN5CCCN(C)CC5)c(C(F)(F)F)c4)sc3c2)ccn1,-65.2% (active)
15,Nc1ccccc1NC(=O)c1ccc(NC(=O)C/C=C/c2cccnc2)cn1,8.93% (active)
16,CCNC(=O)N1CCc2cc(OC)c(OCCc3ccc(OC)nc3)cc2C1c1ccc(C)cc1C (stereo not given),8.48% (active)
17,N/C(=N\c1nc2ccc([N+](=O)[O-])cc2s1)C(Cl)(Cl)Cl,20.7%
18,CCNC(=O)Oc1ccc(/C(=C(/C)c2ccc(Cl)cc2)c2ccc(OCCN(C)C)cc2)cc1,52.7%
19,Cc1ccc2c(n1)C(=O)C(Cl)=C(Nc1cccc(C(=O)OC(C)(C)C)c1)C2=O,16.7%
20,C#CCOc1ccc(C(Nc2ccc(Cl)cc2)c2nnnn2C2CCCCC2)cc1 (stereo not given),83.8%
21,CCc1ccc(NC(=O)N[C@@H](Cc2cc(F)cc(F)c2)C(=O)N[C@@H]2C(=O)N3CCC[C@H]3C(=O)N3CCO[C@H](C)[C@H]3C(=O)N[C@@H](CO)C(=O)N3C[C@H](C)C[C@H]3C(=O)O[C@H]2C)c(F)c1,15.4%
22,COc1ccc(CCOc2cc3c(cc2OC)CCN(C(=O)NCc2cocn2)C3c2ccc(C)cc2C)cc1 (stereo not given),5.9% (active)
23,C#C[C@]1(O)CC[C@H]2[C@@H]3CC=C4c5sc(-c6ccccn6)nc5CC[C@]4(C)[C@H]3CC[C@@]21C,41.4%
24,COc1cc(C2CC(c3ccc(Nc4nc(NCCO)nc(Nc5ccc(Cl)cc5)n4)cc3)=Nc3c(N)nc(N)nc3N2)cc(OC)c1OC (stereo not given),25%

row,SMILES,growth
1,O=C1c2c(c3c4cc(Br)ccc4[nH]c3c3ccc4ccccc4c23)C(=O)N1CCN1CCCCC1,1.48% (active)
2,O=C1Nc2cc(Cl)ccc2/C1=C\c1ccc(OCc2ccc([N+](=O)[O-])cc2)cc1,96.9%
3,CS(=O)c1nccc(-c2c(-c3ccc(F)c(OCc4ccccc4)c3)nc3sccn23)n1 (stereo not given),-6.35% (active)
4,CCOP(=O)(OCC)OC[C@]12CC[C@@H](C)[C@H](C)C1C1=CC[C@@H]3[C@@]4(C)CCCNC(C)(C)[C@@H]4CC[C@@]3(C)[C@]1(C)CC2 (stereo not given in full),-67.7% (active)
5,NS(=O)(=O)c1ccc(Nc2nc(SCC(=O)c3ccc(Cl)cc3)nc3c2CCCC3)cc1,59.3%
6,N#C/C(=C\c1ccc(-c2ccc(Cl)cc2)o1)C(=O)Nc1ncc(Cc2ccc(Br)cc2)s1,50%
7,O=C(NCc1ncc[nH]1)c1ccc(-c2nc3ccc4[nH]ncc4c3c3c2CCCC3)cc1,-24.7% (active)
8,COc1ccc(-c2nc3cc(Cl)c(Cl)cc3n2CC(=O)N=Nc2c(O)[nH]c3ccccc23)cc1,92.5%
9,COc1ccc(C(=O)c2c(N)c(C#N)cn2-c2ccc(Cl)cc2Cl)cc1,84.7%
10,Cn1cc(-c2cc(N)n3nc(-c4cn(C)c5ccc(Br)cc45)cc3n2)c2cc(Br)ccc21,26.7%
11,COC(=O)c1ccc(NC(=S)N2CCc3ccc([N+](=O)[O-])cc3C2)cc1O,97.7%
12,CN(C)C(=O)c1ccccc1-n1cnc2ccccc2c1=O,99.1%
13,CC(=O)NC(C)(C)C(=O)N1CCC[C@H]1C(=O)NC(C)(C)C(=O)N[C@@H](C)C(=O)NC(C)(C)C(=O)NC(C)(C)C(=O)N[C@@H](CCC(N)=O)C(=O)NC(C)(C)C(=O)N[C@H](C(=O)NC(C)(C)C(=O)NCC(=O)N[C@@H](CC(C)C)C(=O)NC(C)(C)C(=O)N1CCC[C@H]1C(=O)N[C@H](C(=O)NC(C)(C)C(=O)NC(C)(C)C(=O)N[C@@H](CCC(N)=O)C(=O)N[C@@H](CCC(N)=O)C(=O)N[C@H](CO)Cc1ccccc1)C(C)C)C(C)C,7.73% [4.25 µM] (active)
14,c1ccc(-c2c(-c3ccccc3)[n+](Cc3ccc4ccccc4c3)c(-c3ccccc3)n2Cc2ccc3ccccc3c2)cc1,-59.9% (active)
15,COc1ccc2c(c1)C=CC1(O2)Oc2ccc(OC)cc2C=C1C (stereo not given),-3.1% (active)
16,O=C(c1cccc(F)c1)n1ccc2cc(NC(=S)Nc3cccnc3)ccc21,85.8%
17,CN1CCN(c2ccc(Nc3nc(NCCNC(=O)c4ccccc4)c4sccc4n3)cc2)CC1,22.2%
18,Cc1c(C(=O)/C=C/c2ccc(Cl)cc2)nnn1-c1ccc2oc(=O)ccc2c1,92.9%
19,O=[N+]([O-])c1ccc(-c2nnc(SCc3ccc(O)c4ncccc34)o2)cc1,13.7%
20,CCCCSC1=C(Cl)CN(c2ccccc2)C1=O,105%
21,CN(C)CCNC(=O)c1ccc(-c2nc3ccc4[nH]ncc4c3c3c2CCC3)cc1,-18.8% (active)
22,Cc1cc(-c2ccc(Cl)cc2)n(Cc2nnc(SCC(=O)Nc3ccc(S(N)(=O)=O)cc3)n2-c2ccc([N+](=O)[O-])cc2)n1,76.8%
23,COC(=O)c1[nH]nc2c1C1(C(=O)c3cccc4cccc1c34)C(C#N)=C(N)O2 (stereo not given),82.5%
24,Cn1nc(Nc2ccccc2)c(C(=O)NN)c1N,105%

row,SMILES,growth
1,Cn1c2ccc(Br)cc2c2c3c(c4c5cc(F)ccc5oc4c21)C(=O)N(O)C3=O,99.6%
2,CC(=O)N1C(=S)NC(=O)C1CC(C)C (stereo not given),106%
3,CC1(C)CC[C@]2(CN)CC[C@]3(C)C(=CC[C@@H]4[C@@]5(C)CCCNC(C)(C)[C@@H]5CC[C@]43C)[C@H]2C1,87%
4,CNC1CCc2c(sc(NC(=O)c3ccc(C(C)(C)C)cc3)c2C(N)=O)C1 (stereo not given),-69.3% (active)
5,O=c1[nH]c2ccc(Cl)cc2cc1CSc1ccccc1Nc1nccc(-c2ccc(Cl)cc2)n1,78.5%
6,O=C(/C=C/c1cccc(C(F)(F)F)c1)Nc1cccc(C(F)(F)F)c1,38.3%
7,Cc1ccc(-n2cc(/C=C/C(=O)c3ccc(S(C)(=O)=O)cc3)c(-c3ccc(S(C)(=O)=O)cc3)n2)cc1,69.4%
8,C[C@@H]1OCC2(CCN(c3cnc(C(=O)Nc4cc(F)cc5cccnc45)cn3)CC2)[C@@H]1N,20.4%
9,O=C1c2cc(Br)ccc2-n2c1nc1cc(Br)ccc1c2=O,80%
10,O=C(Cn1cc[n+](CC(=O)c2ccc(-c3ccccc3)cc2)c1)Nc1cccc2cccnc12,14.5%
11,CC(O)C(NC(=O)C1CCCN1C(=O)CNC(=O)C1CC(=O)NCC(=O)NC(Cc2c[nH]c3ccccc23)C(=O)NC(Cc2ccc(O)cc2)C(=O)NCC(=O)NC(CO)C(=O)NC(CCC(N)=O)C(=O)NC(Cc2c[nH]c3ccccc23)C(=O)N1)C(=O)NCC(=O)NC(CCC(N)=O)C(=O)NC(CCCNC(=N)N)C(=O)NC(CC(=O)O)C(=O)O (stereo not given),99.7%
12,CCOC(=O)c1sc(NCC(=O)Nc2cccc([N+](=O)[O-])c2)c(C(=O)OCC)c1C,0.979% (active)
13,C=C1CCc2nc(SCC(=O)O)ccc2N1,96%
14,COc1cc(OC)c(S(N)(=O)=O)cc1C(=O)/C=C/c1ccccc1,5.25% (active)
15,CCOP(=O)(OCC)OC[C@]12CCC(C)(C)C[C@H]1C1=CC[C@@H]3[C@@]4(C)CC[C@H](OP(=O)(OCC)OCC)C(C)(C)[C@@H]4CC[C@@]3(C)[C@]1(C)CC2,8.99% (active)
16,COc1cc(C(=O)c2cc(C(C)=O)c3ccc(C)cn23)cc(OC)c1OC,8.8% (active)
17,COc1ccc(-c2nn(-c3ccccc3)cc2/C=C/C(=O)c2ccc(NC(=O)CCCCCCC(=O)NO)cc2)cc1,116%
18,O=C(CSc1nc2ccccc2c(=O)n1-c1ccc(Cl)cc1)N/N=C/c1ccc(Oc2ccc(Cl)cc2)cc1,111%
19,COc1c([C@@H](CC(C)C)OC(C)=O)ccc2c1C(=O)OCc1cc(C)cc(O)c1O2,63.7%
20,Cc1ccc2c(n1)C(=O)C(Cl)=C(Nc1ccc(C#N)cc1)C2=O,17.4%
21,CCOc1ccc(C(=O)Nc2ncc(Cc3ccc(F)cc3)s2)cc1,1.55% (active)
22,COc1cc(/C=N/n2cnc3oc(-c4ccccc4)cc3c2=N)cc(CN2CCOCC2)c1O,88.9%
